# Laboratory results published in ChEMBL document CHEMBL4513141, “CO-ADD screening of NIH (USA) - Clinical Collection” (2021).
# Measured potencies and affinities stand elsewhere.
# Tests used:
# Klebsiella pneumoniae = details: Concentration 20 uM; ASSAY_TEST Inhibition of Bacterial Growth; detection method Absorption (OD600); MEDIA CAMHB; plate type 384well; NBS; CORNING #3640; time 18 hr
# Candida albicans = details: 20 µM
# Cryptococcus neoformans = details: Concentration 20 uM; ASSAY_TEST Inhibition of Fungal Growth; detection method Resazurin; Absorption (OD600-OD570); plate type 384well; NBS; CORNING #3640
structure (smiles),measurement,setting,value
CC(C)[C@H](N)C(=O)OCCOCn1cnc2c(=O)nc(N)[nH]c21.Cl [VALACYCLOVIR HYDROCHLORIDE],Inhibition,Klebsiella pneumoniae,6.23%
same,Inhibition,Candida albicans,3.14%
same,Inhibition,Cryptococcus neoformans,-5.07%
CN1CCC(=C2c3ccccc3CC(=O)c3sccc32)CC1.O=C(O)/C=C/C(=O)O [KETOTIFEN FUMARATE],Inhibition,Klebsiella pneumoniae,1.04%
same,Inhibition,Candida albicans,3.18%
same,Inhibition,Cryptococcus neoformans,-3.16%
C=C[C@H]1CN2CC[C@H]1C[C@@H]2[C@@H](O)c1ccnc2ccc(OC)cc12 [QUINIDINE],Inhibition,Klebsiella pneumoniae,12.62%
same,Inhibition,Candida albicans,-0.46%
Cc1onc(-c2ccccc2)c1-c1ccc(S(N)(=O)=O)cc1 [VALDECOXIB],Inhibition,Klebsiella pneumoniae,13.38%
same,Inhibition,Candida albicans,1.13%
same,Inhibition,Cryptococcus neoformans,0.76%
CC1(C)O[C@@H]2C[C@H]3[C@@H]4CCC5=CC(=O)C=C[C@]5(C)[C@@]4(F)[C@@H](O)C[C@]3(C)[C@]2(C(=O)CO)O1 [TRIAMCINOLONE ACETONIDE],Inhibition,Klebsiella pneumoniae,14.59%
same,Inhibition,Candida albicans,0.96%
same,Inhibition,Cryptococcus neoformans,-5.82%
Cl.O=C1[C@H]2CCCC[C@H]2C(=O)N1CCCCN1CCN(c2nsc3ccccc23)CC1,Inhibition,Klebsiella pneumoniae,9.66%
same,Inhibition,Candida albicans,2.33%
same,Inhibition,Cryptococcus neoformans,-7.18%
CC[C@@H]1C(=O)OC[C@@H]1Cc1cncn1C.Cl [PILOCARPINE HYDROCHLORIDE],Inhibition,Klebsiella pneumoniae,13.79%
same,Inhibition,Candida albicans,2.29%
same,Inhibition,Cryptococcus neoformans,-1.97%
COc1ccc(C(=O)NCc2ccc(OCCN(C)C)cc2)cc1OC.Cl,Inhibition,Klebsiella pneumoniae,9.02%
same,Inhibition,Candida albicans,4.71%
same,Inhibition,Cryptococcus neoformans,-2.57%
O=c1cnn([C@@H]2O[C@H](CO)[C@@H](O)[C@H]2O)c(=O)[nH]1 [6-AZAURIDINE],Inhibition,Klebsiella pneumoniae,4.69%
same,Inhibition,Candida albicans,7.12%
same,Inhibition,Cryptococcus neoformans,7.24%
Cc1ccc(Cl)c(Nc2ccccc2C(=O)[O-])c1Cl.O.[Na+] [MECLOFENAMATE SODIUM],Inhibition,Klebsiella pneumoniae,12.39%
same,Inhibition,Candida albicans,8.09%
same,Inhibition,Cryptococcus neoformans,1.36%
CCc1nn(CCCN2CCN(c3cccc(Cl)c3)CC2)c(=O)n1CCOc1ccccc1.Cl [NEFAZODONE HYDROCHLORIDE],Inhibition,Klebsiella pneumoniae,1.06%
same,Inhibition,Candida albicans,2.01%
same,Inhibition,Cryptococcus neoformans,-2.69%
CC1CCN(CCCC(=O)c2ccc(F)cc2)CC1.Cl,Inhibition,Klebsiella pneumoniae,24.05%
same,Inhibition,Candida albicans,2.99%
same,Inhibition,Cryptococcus neoformans,-4.29%
COc1cc2nc(N(C)CCCNC(=O)C3CCCO3)nc(N)c2cc1OC (stereo not drawn) [ALFUZOSIN],Inhibition,Klebsiella pneumoniae,-2.08%
same,Inhibition,Candida albicans,-0.8%
same,Inhibition,Cryptococcus neoformans,-5.01%
Cl.O[C@@H](c1cc(C(F)(F)F)nc2c(C(F)(F)F)cccc12)[C@H]1CCCCN1,Inhibition,Klebsiella pneumoniae,14.04%
same,Inhibition,Candida albicans,5.35%
C[C@@H](O)[C@H]1C(=O)N2C(C(=O)O)=C(S[C@@H]3CN[C@H](C(=O)N(C)C)C3)[C@H](C)[C@H]12 [MEROPENEM],Inhibition,Klebsiella pneumoniae,0.03%
same,Inhibition,Candida albicans,3.42%
same,Inhibition,Cryptococcus neoformans,2.76%
CCC(=O)O[C@]1(C(=O)SCF)[C@H](C)C[C@H]2[C@@H]3C[C@H](F)C4=CC(=O)C=C[C@]4(C)[C@@]3(F)[C@@H](O)C[C@@]21C [FLUTICASONE PROPIONATE],Inhibition,Klebsiella pneumoniae,6.12%
same,Inhibition,Candida albicans,10.1%
same,Inhibition,Cryptococcus neoformans,-1.8%
CCC(=O)OCC(=O)[C@@]1(OC(=O)CC)[C@@H](C)C[C@H]2[C@@H]3CCC4=CC(=O)C=C[C@]4(C)[C@@]3(Cl)[C@@H](O)C[C@@]21C [BECLOMETHASONE DIPROPIONATE],Inhibition,Klebsiella pneumoniae,7.24%
same,Inhibition,Candida albicans,3.12%
same,Inhibition,Cryptococcus neoformans,1.67%
CC(C)C[C@H](NC(=O)[C@@H](O)[C@H](N)Cc1ccccc1)C(=O)O [UBENIMEX],Inhibition,Klebsiella pneumoniae,12.45%
same,Inhibition,Candida albicans,0.73%
same,Inhibition,Cryptococcus neoformans,-0.18%
c1ccc2[nH]c(-c3cscn3)nc2c1 [THIABENDAZOLE],Inhibition,Klebsiella pneumoniae,17.05%
same,Inhibition,Candida albicans,1.43%
same,Inhibition,Cryptococcus neoformans,-4.52%
O=C(O)c1cccnc1 [NIACIN],Inhibition,Klebsiella pneumoniae,4.99%
same,Inhibition,Candida albicans,2.72%
same,Inhibition,Cryptococcus neoformans,-3.83%
Cc1cccc(C)c1OCC(C)N.Cl (stereo not drawn) [MEXILETINE HYDROCHLORIDE],Inhibition,Klebsiella pneumoniae,13.5%
same,Inhibition,Candida albicans,3.72%
same,Inhibition,Cryptococcus neoformans,-0.12%
CC(=O)OCC(=O)C12OC3(CCCC3)OC1CC1C3CCC4=CC(=O)C=CC4(C)C3(F)C(O)CC12C (stereo not drawn),Inhibition,Klebsiella pneumoniae,13.26%
same,Inhibition,Candida albicans,3.39%
same,Inhibition,Cryptococcus neoformans,1.74%
Cc1cccc(Nc2ccncc2S(=O)(=O)NC(=O)NC(C)C)c1 [TORSEMIDE],Inhibition,Klebsiella pneumoniae,8.97%
same,Inhibition,Candida albicans,2.49%
same,Inhibition,Cryptococcus neoformans,0.39%
CC(C)(C)NC(=O)[C@@H]1C[C@@H]2CCCC[C@@H]2CN1C[C@@H](O)[C@H](Cc1ccccc1)NC(=O)[C@H](CC(N)=O)NC(=O)c1ccc2ccccc2n1.CS(=O)(=O)O [SAQUINAVIR MESYLATE],Inhibition,Klebsiella pneumoniae,4.6%
same,Inhibition,Candida albicans,4.21%
same,Inhibition,Cryptococcus neoformans,-6.99%
CC[N+](C)(CC)CCOC(=O)C(O)(c1ccccc1)C1CCCCC1.[Br-] (stereo not drawn) [OXYPHENONIUM BROMIDE],Inhibition,Klebsiella pneumoniae,20%
same,Inhibition,Candida albicans,2.42%
same,Inhibition,Cryptococcus neoformans,-6.44%
O=C1CN(/N=C/c2ccc(-c3ccc([N+](=O)[O-])cc3)o2)C(=O)[N-]1.[Na+] [DANTROLENE SODIUM],Inhibition,Klebsiella pneumoniae,2.98%
same,Inhibition,Candida albicans,0.63%
same,Inhibition,Cryptococcus neoformans,5.43%
COc1ccnc(C[S+]([O-])c2nc3cc(OC(F)F)ccc3[n-]2)c1OC.O.[Na+] (stereo not drawn) [PANTOPRAZOLE SODIUM],Inhibition,Klebsiella pneumoniae,5.85%
same,Inhibition,Candida albicans,19.6%
same,Inhibition,Cryptococcus neoformans,-26.37%
CC(Oc1c(Cl)cccc1Cl)C1=NCCN1.Cl (stereo not drawn) [LOFEXIDINE HYDROCHLORIDE],Inhibition,Klebsiella pneumoniae,6.35%
same,Inhibition,Candida albicans,2.12%
same,Inhibition,Cryptococcus neoformans,-0.75%
CNCCC=C1c2ccccc2CCc2ccccc21.Cl [NORTRIPTYLINE HYDROCHLORIDE],Inhibition,Klebsiella pneumoniae,11.74%
same,Inhibition,Candida albicans,1.73%
same,Inhibition,Cryptococcus neoformans,-10.6%
CCCCC[C@H](O)/C=C/[C@H]1[C@H](O)CC(=O)[C@@H]1CCCCCCC(=O)O [ALPROSTADIL],Inhibition,Klebsiella pneumoniae,7.2%
same,Inhibition,Candida albicans,3.09%
same,Inhibition,Cryptococcus neoformans,2.52%
CNCCCN1c2ccccc2CCc2ccccc21.Cl [DESIPRAMINE HYDROCHLORIDE],Inhibition,Klebsiella pneumoniae,6.09%
same,Inhibition,Candida albicans,2.92%
Nc1ccn([C@H]2CC[C@@H](CO)O2)c(=O)n1 [ZALCITABINE],Inhibition,Klebsiella pneumoniae,8%
same,Inhibition,Candida albicans,0.46%
same,Inhibition,Cryptococcus neoformans,-0.26%
CC(=O)NS(=O)(=O)c1ccc(N)cc1 [SULFACETAMIDE],Inhibition,Klebsiella pneumoniae,11.67%
same,Inhibition,Candida albicans,1.53%
same,Inhibition,Cryptococcus neoformans,0.24%
CN(Cc1cnc2nc(N)nc(N)c2n1)c1ccc(C(=O)N[C@@H](CCC(=O)O)C(=O)O)cc1.O,Inhibition,Klebsiella pneumoniae,9.2%
same,Inhibition,Candida albicans,12.2%
same,Inhibition,Cryptococcus neoformans,-1.89%
Nc1nnc(-c2cccc(Cl)c2Cl)c(N)n1 [LAMOTRIGINE],Inhibition,Klebsiella pneumoniae,6.26%
same,Inhibition,Candida albicans,3.32%
same,Inhibition,Cryptococcus neoformans,-2.92%
CS(=O)(=O)O.Cc1c(O)cccc1C(=O)N[C@@H](CSc1ccccc1)[C@H](O)CN1C[C@H]2CCCC[C@H]2C[C@H]1C(=O)NC(C)(C)C [NELFINAVIR MESYLATE],Inhibition,Klebsiella pneumoniae,0.71%
same,Inhibition,Candida albicans,0.96%
same,Inhibition,Cryptococcus neoformans,-18.17%
CCCC1O[C@@H]2C[C@H]3[C@@H]4CCC5=CC(=O)C=C[C@]5(C)[C@H]4[C@@H](O)C[C@]3(C)[C@]2(C(=O)CO)O1 (stereo partly drawn) [BUDESONIDE],Inhibition,Klebsiella pneumoniae,10.57%
same,Inhibition,Candida albicans,2.59%
same,Inhibition,Cryptococcus neoformans,-1.35%
CC1(C)S[C@@H]2[C@H](/N=C/N3CCCCCC3)C(=O)N2[C@H]1C(=O)O [AMDINOCILLIN],Inhibition,Klebsiella pneumoniae,18.13%
same,Inhibition,Candida albicans,4.08%
same,Inhibition,Cryptococcus neoformans,-5.88%
CC(C)(C)NC(=O)[C@H]1CC[C@H]2[C@@H]3CC[C@H]4NC(=O)C=C[C@]4(C)[C@H]3CC[C@]12C [FINASTERIDE],Inhibition,Klebsiella pneumoniae,-7.24%
same,Inhibition,Candida albicans,0.68%
same,Inhibition,Cryptococcus neoformans,-1.89%
Cc1sc(N)c(C(=O)c2cccc(C(F)(F)F)c2)c1C,Inhibition,Klebsiella pneumoniae,7%
same,Inhibition,Candida albicans,1.23%
same,Inhibition,Cryptococcus neoformans,-0.97%
Cc1ncc([N+](=O)[O-])n1CCO [METRONIDAZOLE],Inhibition,Klebsiella pneumoniae,13.91%
same,Inhibition,Candida albicans,1.89%
same,Inhibition,Cryptococcus neoformans,-8.47%
CCCCC(=O)O[C@H]1CC[C@H]2[C@@H]3CCc4cc(O)ccc4[C@H]3CC[C@]12C [ESTRADIOL VALERATE],Inhibition,Klebsiella pneumoniae,8.52%
same,Inhibition,Candida albicans,0.66%
same,Inhibition,Cryptococcus neoformans,2.38%
CN1CCc2cc(Cl)c(O)cc2[C@@H](c2ccccc2)C1.Cl,Inhibition,Klebsiella pneumoniae,8.81%
same,Inhibition,Candida albicans,1.81%
same,Inhibition,Cryptococcus neoformans,-7.18%
CN(C)[C@@H]1C(=O)C(C(=O)NCN2CCCC2)=C(O)[C@@]2(O)C(O)=C3C(=O)c4c(O)cccc4[C@@](C)(O)C3CC12 (stereo partly drawn),Inhibition,Klebsiella pneumoniae,7.32%
same,Inhibition,Candida albicans,0.75%
same,Inhibition,Cryptococcus neoformans,-8.19%
COc1ccccc1N1CCN(CC(O)COc2cccc3ccccc23)CC1 (stereo not drawn) [NAFTOPIDIL],Inhibition,Klebsiella pneumoniae,-0.32%
same,Inhibition,Candida albicans,2.55%
same,Inhibition,Cryptococcus neoformans,1.21%
CC(C)NCC(O)c1cc(O)cc(O)c1 (stereo not drawn) [METAPROTERENOL],Inhibition,Klebsiella pneumoniae,7.02%
same,Inhibition,Candida albicans,1.29%
same,Inhibition,Cryptococcus neoformans,0.32%
CCCNC(=O)NS(=O)(=O)c1ccc(Cl)cc1 [CHLORPROPAMIDE],Inhibition,Klebsiella pneumoniae,11.38%
same,Inhibition,Candida albicans,3.19%
same,Inhibition,Cryptococcus neoformans,0%
CN(C)CC[C@@H](c1ccc(Cl)cc1)c1ccccn1.O=C(O)/C=C\C(=O)O [DEXCHLORPHENIRAMINE MALEATE],Inhibition,Klebsiella pneumoniae,21.61%
same,Inhibition,Candida albicans,2.45%
same,Inhibition,Cryptococcus neoformans,-7.42%
CC(=O)OCC(=O)[C@@]1(O)CC[C@H]2[C@@H]3CCC4=CC(=O)CC[C@]4(C)[C@H]3[C@@H](O)C[C@@]21C [HYDROCORTISONE ACETATE],Inhibition,Klebsiella pneumoniae,10.46%
same,Inhibition,Candida albicans,1.02%
same,Inhibition,Cryptococcus neoformans,-7.62%
CC1CNc2c(cccc2S(=O)(=O)N[C@@H](CCCNC(=N)N)C(=O)N2CC[C@@H](C)C[C@@H]2C(=O)O)C1 (stereo partly drawn) [ARGATROBAN],Inhibition,Klebsiella pneumoniae,8.18%
same,Inhibition,Candida albicans,4.39%
same,Inhibition,Cryptococcus neoformans,-2.44%
CN1CCC(=C2c3ccccc3C=Cc3ccccc32)CC1.Cl [CYPROHEPTADINE HYDROCHLORIDE],Inhibition,Klebsiella pneumoniae,17.49%
same,Inhibition,Candida albicans,3.56%
same,Inhibition,Cryptococcus neoformans,-5.58%
CC(=O)/N=c1/sc(S(N)(=O)=O)nn1C [METHAZOLAMIDE],Inhibition,Klebsiella pneumoniae,3.3%
same,Inhibition,Candida albicans,3.37%
same,Inhibition,Cryptococcus neoformans,-3.07%
